Screening data as filed in PubChem BioAssay.
The sample as a whole holds a higher share of hits than the screen did.
PGK inhibitor: qHTS Assay to Find Inhibitors of Phosphoglycerate Kinase; Phosphoglycerate kinase, glycosomal (Trypanosoma brucei brucei), P07378; PGK/GAPDH coupled, Kinase-Glo luminescence, 60 min; Potency, µM (titrated, usually from 57.5 µM), without a hit: top-dose activity change, negative = inhibition, most hits filed as inhibitors; hit rate 0.043% among 380,000; AID 602233, 2012; note: potency is the fitted concentration of half-maximal effect; % is set by controls: 0 for no effect and ±100 for the full control effect; nearly all actives have a fitted effect of over 60% in size
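Luminescent ATP detection (Kinase-Glo Plus) follows a 60-minute room-temperature incubation, with wells lacking PGK as controls. Buffer: 100 mM TEA (pH 7.6), 5 mM MgCl2, 0.01% Tween-20. Coupling enzyme GAPDH (100 nM final) supplies unstable 1,3-BPG in-well.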
PI4K2A block: qHTS for small molecular inhibitors of PI4K2A; Phosphatidylinositol 4-kinase type 2-alpha (Homo sapiens), Q9BTU6; purified PI4K2A, ADP-Glo luminescence, 1 h; active compounds read low; activity change, negative = inhibition, % at 76.9 µM; hit rate 0.13% among 420,000; AID 1346378, 2018; in the data active = activity change below about -50%; inconclusive = mostly about -30% to -49%;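 note: -100% = wells without enzyme as full effect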
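Compounds are screened against recombinant PI4K2A using PI as substrate and ATP, the latter dispensed at 300 microM. Reactions run one hour at ambient temperature before ADP-Glo detection; full inhibition defined by wells lacking enzyme.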
PI5P4K alpha inh: qHTS for Inhibitors of phosphatidylinositol 5-phosphate 4-kinase (PI5P4K); AID 652105, 2013; max response, %; PI5P4Kalpha enzyme, ADP-Glo luminescence, 60 min; active compounds read low; hit rate 1.2% among 330,000; active = max response of -50% or lower; inconclusive = between -30% and -50%; inactive = -30% or higher; note: value at the top dose of about 77 µM; % is set by controls: 0 for no effect and ±100 for the full control effect
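ADP-Glo luminescence end-point after a 60 min room-temperature kinase reaction. PI5P4Kalpha and substrate in HEPES pH 7.4 buffer with EGTA, 0.1% CHAPS and 5% DMSO; ATP at 5 microM final.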
Pin1 inh: qHTS Assay to Find Inhibitors of Pin1. Peptidyl-prolyl cis-trans isomerase NIMA-interacting 1 (Homo sapiens), Q13526. Pin1 FP peptide displacement, HiFluor488, 10 min. Potency, µM (highest dose often 115 µM), for the others: at the top dose activity, negative = inhibition, hits mostly inhibitors. hit rate 0.009% among 390,000; active = well fitted inhibition curve with a large enough effect in the polarisation, with a control signal flat, not every such curve was filed as active; inconclusive = small, poorly fitted or top-dose-only effect, or effect the other way, or a change in a side signal; inactive = no such curve, though single readings can be large or run the other way; the % refers to the polarisation; note: potency is the fitted concentration of half-maximal effect; % is set by controls: 0 for no effect and ±100 for the full control effect
Target sequence (Q13526 whole entry, looked up): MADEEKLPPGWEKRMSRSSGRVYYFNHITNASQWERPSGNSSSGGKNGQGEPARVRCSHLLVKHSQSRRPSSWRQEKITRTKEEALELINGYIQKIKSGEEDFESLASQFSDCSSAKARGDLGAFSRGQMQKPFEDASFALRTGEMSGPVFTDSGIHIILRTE
Tb PFK inh-1: qHTS Assay to Find Inhibitors of T. brucei phosphofructokinase; ATP-dependent 6-phosphofructokinase (Trypanosoma brucei brucei), O15648; T. brucei PFK, ADP-Glo luminescence; Potency, µM (titrated, usually from 57.5 µM), without a hit: top-dose activity, negative = inhibition, hits mostly inhibitors; hit rate 0.17% among 330,000; AID 485367, 2010;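 note: potency is the fitted concentration of half-maximal effect; 0% = uninhibited 1x PFK enzyme wells and -100% = no-enzyme wells; nearly all actives have a fitted effect of over 60% in size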
Target sequence (O15648 whole entry, looked up): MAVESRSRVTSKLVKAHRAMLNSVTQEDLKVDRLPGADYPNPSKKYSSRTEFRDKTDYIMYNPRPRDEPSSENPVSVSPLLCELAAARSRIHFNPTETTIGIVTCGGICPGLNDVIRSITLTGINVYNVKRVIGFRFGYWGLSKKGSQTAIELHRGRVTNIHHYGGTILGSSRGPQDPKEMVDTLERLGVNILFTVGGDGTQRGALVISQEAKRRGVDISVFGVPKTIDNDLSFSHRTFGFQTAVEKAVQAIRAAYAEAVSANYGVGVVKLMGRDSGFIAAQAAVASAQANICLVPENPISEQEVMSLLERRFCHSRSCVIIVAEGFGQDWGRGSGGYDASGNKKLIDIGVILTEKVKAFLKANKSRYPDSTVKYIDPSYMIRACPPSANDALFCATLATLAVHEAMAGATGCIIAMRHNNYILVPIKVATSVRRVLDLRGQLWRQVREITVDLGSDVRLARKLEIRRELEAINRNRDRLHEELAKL
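Luminescent ADP detection (ADP-Glo, two-step: ATP depletion then ADP-to-ATP conversion for luciferase) reported PFK activity after 45 min room-temperature reaction of 1.25 nM enzyme with 0.5 mM F6P and 0.1 mM ATP at pH 8.0.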
TbPFK ATP: Tb PFK orthogonal confirmatory assay using ATP depletion (Kinase-Glo Plus) as an alternative measure of Tb PFK activity: Hit Validation | hit rate 47% among 1,100 | Potency, µM (highest dose often 57.5 µM), without a hit: at the top dose inhibition | shares compounds with Tb PFK inh-1 | Tb PFK enzyme, ATP depletion, Kinase-Glo Plus luminescence; calls by dose curve; note: potency is the fitted concentration of half-maximal effect; nearly all actives have a fitted effect of over 60% in size
Tb PFK inh-2: Inhibitors of T. brucei phosphofructokinase: Hit Validation | shares compounds with Tb PFK inh-1 | purified T. brucei PFK, ADP-Glo luminescence, 45 min | Potency, µM (highest dose often 57.5 µM), for inactives: at the highest dose activity change, negative = inhibition, usual class: inhibitors | hit rate 41% among 1,100 | AID 504637, 2011;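 note: potency is the fitted concentration of half-maximal effect; plate controls were full PFK enzyme control for no effect and no enzyme control for full effect; nearly all actives have a fitted effect of over 60% in size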
ADP-Glo counter: qHTS for Inhibitors of PI5P4K: ADP-Glo counter assay; shares compounds with PI5P4K alpha inh; ADP-Glo detection counter-screen, luciferase luminescence, no enzyme; Potency, µM (top dose mostly 76.9 µM), without a hit: top-dose activity change, negative = inhibition, hits mostly inhibitors; 1,100 tested, under 10 active
An asterisk follows results filed as active; i = inactive; ? = inconclusive; . = no result given. Unless noted, calls come from the whole dose curve; as a rule, active = well fitted curve in the direction sought with a large enough effect; inconclusive = small, poorly fitted or top-dose-only effect, or another doubt; inactive = no such curve, though single readings can be large; an effect the other way counts as inactive or inconclusive.

SMILES | PGK inhibitor | PI4K2A block | PI5P4K alpha inh | Pin1 inh | Tb PFK inh-1 | TbPFK ATP | Tb PFK inh-2 | others
COC(=O)N1CCN(C(=O)Cc2ccc(Cl)c(Cl)c2)C(CN2CCCC2)C1 (configuration not stated) | . | 2 | . | . | -20% | . | .
COC(=O)C1=C(c2ccc(S(C)(=O)=O)cc2)C[C@@H]2CC[C@H]1N2C(=O)N1CCCCC1 | 6% | -1 | -2 | -8% | . | . | .
COc1ccc(N=C2SCCCN2C)cc1 | -5% | 0 | -10 | 1% | 0% | . | .
COc1ccc2c(CC(=O)OCC(=O)Nc3cccc(C)c3)coc2c1 | -23% | ? | -56* | -1% | ? | ? | ? | ADP-Glo counter=0%
O=C1NC(=S)N(c2ccc(F)cc2)C(=O)/C1=C/c1ccccc1O | 7% | -3 | -1 | 2% | -3% | . | .
NS(=O)(=O)c1cc(C(=O)NC2CCSc3ccccc32)ccc1Cl (configuration not stated) | 1µM* | -17 | -84* | . | ? | ? | ? | ADP-Glo counter=7%
S=c1[nH]nc(-c2cccnc2)n1/N=C/C=C/c1ccco1 | 5% | -13 | -21 | ? | 30µM* | 6µM* | ?
COc1cccc(N2C(=O)NC(=O)/C(=C/c3ccc([N+](=O)[O-])s3)C2=O)c1 | -20% | -21 | ? | ? | -20% | . | .
NC(Cc1ccc(F)cc1)c1csc(Nc2cnccn2)n1 (configuration not stated) | . | -1 | -1 | . | . | . | .
NC(=O)c1cccn1Cc1cccc(Cl)c1 | -7% | 1 | . | 0% | ? | ? | ?
Cc1cc(Cc2c(O)[nH]c(=S)[nH]c2=O)ccc1OC(C)C | 4% | -9 | ? | -9% | 3% | . | .
CC1(C)C(=O)CC[C@@]2(C)C1=CCC1C2CC[C@]2(C)C(=O)CCC12 (some centres not stated) | -4% | -8 | 0 | 1% | -2% | . | .
COc1ccc(C(c2nnnn2-c2ccc3c(c2)OCCO3)N2CCC(n3c(=O)[nH]c4ccccc43)CC2)cc1 (configuration not stated) | . | 1 | -3 | . | . | . | . | ADP-Glo counter=4%
O=C(COC(=O)/C=C/c1ccco1)Nc1ncc(C(F)(F)F)cc1Cl | 13µM* | -3 | -1 | ? | 17µM* | 11µM* | 13µM*
O=S(=O)(O)c1cc(OS(=O)(=O)c2ccccc2)cc2ccccc12 | -1% | -6 | 3 | 0% | 24µM* | ? | ?
COc1ccc(CC2NCC(O)C2OC(C)=O)cc1 (configuration not stated) | -5% | -5 | 10 | 2% | . | . | .
CCc1nnc(NS(=O)(=O)c2ccc(N=Cc3c(O)n(-c4ccc(Cl)cc4)c(=O)[nH]c3=O)cc2)s1 | -9% | -8 | ? | -5% | 0% | . | .
N#CC(C#N)=NNc1ccc([N+](=O)[O-])cc1 | -11% | -5 | -20 | 41% | 0% | . | .
CC(=O)CC(c1ccccc1[N+](=O)[O-])c1c(O)c2ccccc2oc1=O (configuration not stated) | -3% | -1 | 2 | -12% | 0% | . | .
Cc1ccc(-c2csc(Nc3ccc(S(N)(=O)=O)cc3)n2)o1 | -18% | -3 | -65* | 13% | 11µM* | ? | ? | ADP-Glo counter=1%
CC(=NCCc1ccccc1)c1c(O)[nH]c(=O)[nH]c1=O | -5% | 3 | ? | 5% | 1% | . | .
Nc1cc(C(=O)Nc2ccccc2F)ccc1N1CC2CC(C1)c1cccc(=O)n1C2 (configuration not stated) | i | 1 | -13 | . | . | . | .
CCc1c(C)sc(NC(=O)c2ccoc2C)c1C(N)=O | -9% | 0 | -66* | 1% | ? | 3.4µM* | 8.5µM* | ADP-Glo counter=-3%
Cc1cc(-c2nc3c4c5c(sc4[nH]c(=O)n3n2)CCC5)c(C)o1 | -23% | -6 | -59* | ? | ? | 16% | -9% | ADP-Glo counter=-6%
CCOC(=O)[C@]12Cc3ccccc3[C@H]1N(C(C)C)C(=O)c1cc(OC)ccc12 | . | 21 | -1 | . | . | . | .
SMILES | PGK inhibitor | PI4K2A block | PI5P4K alpha inh | Pin1 inh | Tb PFK inh-1 | TbPFK ATP | Tb PFK inh-2 | others
CCc1ccccc1NC(=O)CNC1CCCCC1 | i | 2 | 3 | ? | 1% | . | .
Nc1nn2cc(-c3ccccc3)nc2c2ccccc12 | -11% | 36 | 274 | 1% | ? | 0% | ?
CCc1cc(CNC(=O)c2ccc(OC3CCN(CCc4ccccc4)CC3)cc2)on1 | -5% | -3 | -21 | -3% | 15µM* | 17µM* | 21µM*
Cc1c(NC(=O)c2ccc(Cl)c([N+](=O)[O-])c2)cccc1-n1cnnn1 | -1% | 6 | -4 | -7% | ? | ? | ?
O=S(=O)(Nc1ccc(Cl)cc1)c1ccc(N2CCOCC2)c(NC(=S)NCCN2CCOCC2)c1 | -1% | -4 | -83* | -6% | ? | 7.6µM* | 13µM* | ADP-Glo counter=-8%
Cc1cccnc1-n1c(-c2ccco2)nc2ccccc2c1=O | i | 12 | -6 | 3% | 0% | . | .
O=C(Cc1ccc(Cl)c(Cl)c1)Nc1cccc(S(=O)(=O)N2CCOCC2)c1 | i | 2 | 0 | 0% | 21µM* | 9.5µM* | 17µM*
Cc1ccc(N2C(=O)NC(=O)/C(=C\c3ccc([N+](=O)[O-])o3)C2=O)cc1 | . | . | . | . | 18% | . | .
CCN(C(=O)CN1CCN(c2ccc(O)cc2)CC1)c1c(N)n(Cc2ccccc2)c(=O)[nH]c1=O | -4% | -10 | -2 | ? | ? | ? | ?
